Laboratory results as given in PubChem BioAssay (NCATS).
Records with an inconclusive call do not appear. Activity calls are given as the source filed them. The call rests on the fitted dose curve; in most records, active means well fitted curve in the direction sought with a large enough effect; inconclusive means small, poorly fitted or top-dose-only effect, or another doubt; inactive means no such curve, though single readings can be large; an effect the other way counts as inactive or inconclusive.

Legend:
[1] = Quantitative High-Throughput drug screen in 47 multiple myeloma cell lines against the NCATS MIPE library collection: ARD_JJKsccE7 cell viability assay (AID 1918929)
In short: (§1)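 Myeloma cell lines, 500 cells per well, exposed to MIPE 4.0 library compounds for 48 h at 37C, 5% CO2. Viability from ATP by CellTiter-Glo luminescence; normalised to DMSO (100%) and media-only (0%) wells.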

[2] = Quantitative High-Throughput drug screen in 47 multiple myeloma cell lines against the NCATS MIPE library collection: Karpas620_DSMZ cell viability assay (AID 1918959); further: nearly all actives have a fitted effect of over 30% in size
In short: (§2)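 Luminescent ATP measurement with CellTiter-Glo gives viability, scaled between DMSO-only wells (100%) and media-only wells (0%). Cells, 500 per well, faced library compounds for 48 hours at 37C.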

[3] = Quantitative High-Throughput drug screen in 47 multiple myeloma cell lines against the NCATS MIPE library collection: KMM1_JCRB cell viability assay (AID 1918960); further: nearly all actives have a fitted effect of over 30% in size
In short: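 ATP readout (CellTiter-Glo), 48 h drug incubation, 37 °C/5% CO2, 500 cells per well; normalisation to DMSO (100%) and media-only (0%) controls.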

[4] = Quantitative High-Throughput drug screen in 47 multiple myeloma cell lines against the NCATS MIPE library collection: JIM1_ECACC cell viability assay (AID 1918964)
In short: as §1

[5] = Quantitative High-Throughput drug screen in 47 multiple myeloma cell lines against the NCATS MIPE library collection: KHM11_PLB cell viability assay (AID 1918962); further: nearly all actives have a fitted effect of over 35% in size
In short: as §2

[6] = Quantitative High-Throughput drug screen in 47 multiple myeloma cell lines against the NCATS MIPE library collection: INA6_PLB cell viability assay (AID 1918965; further: nearly all actives have a fitted effect of over 55% in size)
In short: (§3)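 Steps: seed 500 cells per well; pin-transfer MIPE 4.0 library; incubate 48 h at 37C, 5% CO2, humidified; add CellTiter-Glo, 5 min room temperature; read luminescence.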

[7] = Quantitative High-Throughput drug screen in 47 multiple myeloma cell lines against the NCATS MIPE library collection: H1112_PLB cell viability assay (AID 1918967; further: nearly all actives have a fitted effect of over 30% in size)
In short: as §1

[8] = Quantitative High-Throughput drug screen in 47 multiple myeloma cell lines against the NCATS MIPE library collection: JIM3_ECACC cell viability assay (AID 1918963; further: nearly all actives have a fitted effect of over 35% in size)
In short: as §2

[9] = Quantitative High-Throughput drug screen in 47 multiple myeloma cell lines against the NCATS MIPE library collection: Karpas417_ECACC cell viability assay (AID 1918961); conditions: Karpas417 myeloma viability, CellTiter-Glo ATP luminescence, 48 h; viability (% of DMSO): at 45.8 µM (top of the series) unless noted
In short: as §3

[10] = Quantitative High-Throughput drug screen in 47 multiple myeloma cell lines against the NCATS MIPE library collection: JJN3_DSMZ cell viability assay (AID 1918966; further: nearly all actives have a fitted effect of over 50% in size)
In short: as §1

Measured: Potency
Potency means the concentration at half of the fitted maximal effect.

O=c1[nH]c(-c2ccc(C(F)(F)F)cc2)nc2c1CSCC2
inactive: [1] | [2] | [3] | [4]

O=C(O)[C@@H](c1ccc(OCc2ccc3ccccc3n2)cc1)C1CCCC1
inactive: [1] | [2] | [3] | [5] | [6] | [7]

Nc1nc2[nH]cc(CCc3ccc(C(=O)N[C@@H](CCC(=O)O)C(=O)O)cc3)c2c(=O)[nH]1
active: [1] 0.469 µM | [3] 0.59 µM | [8] 0.833 µM | [6] 0.743 µM | [7] 6.62 µM
inactive: [2]

COc1ccc([C@@H]2CC(=O)c3c(O)cc(O[C@@H]4O[C@H](CO[C@@H]5O[C@@H](C)[C@H](O)[C@@H](O)[C@@H]5O)[C@@H](O)[C@H](O)[C@@H]4O)cc3O2)cc1O
not listed: [10]
inactive: all other assays above

CS(=O)(=O)c1cccc(CNc2nc(Nc3ccc4c(c3)CCC(=O)N4)ncc2C(F)(F)F)c1
active: [1] 5.9 µM | [2] 4.69 µM | [3] 4.18 µM | [5] 14.8 µM | [6] 11.8 µM | [10] 16.6 µM

CCn1cc(C(=O)O)c(=O)c2cc(F)c(N3CCNC(C)C3)c(F)c21 (configuration not stated)
not listed: [9] | [10]
inactive: all other assays above

S=C(NCc1ccc2c(c1)OCO2)N1CCN(c2ncnc3c2oc2ccccc23)CC1
active: [1] 0.855 µM | [2] 2.41 µM | [3] 1.36 µM | [9] 4.29 µM | [5] 0.855 µM | [8] 5.4 µM | [6] 1.08 µM | [7] 0.605 µM

CC(C)(C)OC(=O)CN(Cc1ccc(Cl)cc1)Cc1ccc([N+](=O)[O-])s1
inactive: [1] | [2] | [3] | [5]
active: [8] 16.6 µM

NS(=O)(=O)c1cc2c(cc1Cl)NC=NS2(=O)=O
not listed: [5] | [9] | [10]
inactive: all other assays above

Cc1c(CCOc2ccc(C(=O)O)cc2)c2cc(Cl)ccc2n1C(c1ccccc1)c1ccccc1
not listed: [8] | [9] | [10]
inactive: all other assays above

COc1ccc(COc2cc3oc(=O)c4cc(C(C)O)ccc4c3cc2OC)cc1 (configuration not stated)
active: [1] 3.72 µM | [2] 4.69 µM | [3] 4.69 µM | [5] 7.43 µM | [6] 18.7 µM | [10] 26.4 µM | [7] 7.43 µM

N[C@@H]1CONC1=O
not listed: [5] | [9] | [10]
inactive: all other assays above

O=C(Nc1nc2ccccc2n1CCN1CCOCC1)c1cccc([N+](=O)[O-])c1
inactive: [8] | [7]
active: [1] 4.18 µM | [2] 7.43 µM | [3] 5.26 µM | [4] 5.26 µM

O=C(O)CCc1ccc(NCc2cccc(Oc3ccccc3)c2)cc1
inactive: [1] | [2] | [3] | [8] | [6] | [7]

Cc1cc(C=c2sc3nc4ccccc4n3c2=O)c(C)n1-c1ccccc1
active: [5] 0.833 µM
inactive: [1] | [2] | [3] | [4] | [7]

CCCc1nc2c(C)cc(-c3nc4ccccc4n3C)cc2n1Cc1ccc(-c2ccccc2C(=O)O)cc1
active: [4] 0.0026 µM
inactive: [1] | [2] | [3] | [5] | [7]

CCOc1cc(N2CCC(O)CC2)ccc1Nc1ncc2c(n1)N(C)c1ccccc1C(=O)N2C
active: [1] 1.05 µM | [2] 0.332 µM | [3] 1.18 µM | [5] 0.935 µM | [8] 8.33 µM | [6] 2.64 µM

CC1(C)Cc2c(-c3ccccc3)c(-c3ccc(Cl)cc3)c(CC(=O)O)n2C1
active: [2] 6.62 µM | [3] 2.35 µM
inactive: [1]

CS(=O)(=O)c1ccc(C(=O)Nc2ccc(Cl)c(-c3ccccn3)c2)c(Cl)c1
active: [6] 4.18 µM
inactive: [1] | [2] | [3] | [4]

CCOC(=O)N[C@@H]1CC[C@@H]2[C@@H](C1)C[C@H]1C(=O)O[C@H](C)[C@H]1[C@@H]2C=Cc1ccc(-c2cccc(F)c2)cn1
active: [1] 18.7 µM

CC[C@@H](C)[C@H](NC(=O)[C@H](CC1CCCCC1)NC(=O)c1ccno1)C(=O)N1CCC2(CCc3ccccc32)CC1
inactive: [1] | [2] | [3] | [5] | [6]

CC(C[N+](C)(C)C)OC(N)=O (configuration not stated)
active: [8] 0.0083 µM
not listed: [9] | [10]
inactive: all other assays above

CC1(C)CNc2cc(NC(=O)c3cccnc3NCc3ccncc3)ccc21
inactive: [1] | [2] | [3] | [5] | [8]

Cc1n[nH]c(C)c1Cc1sc2c(c1C(=O)N1C[C@H](O)CO1)c(=O)n(C)c(=O)n2CC(C)C
active: [3] 0.0118 µM
not listed: [6] | [9] | [10]
inactive: all other assays above

O=C(C=Cc1ccc(/C=C/C(=O)Nc2ccc(C3=NCCN3)cc2)cc1)Nc1ccc(C2=NCCN2)cc1
inactive: [1] | [2] | [3] | [8] | [7]

CCN(c1ccccc1)c1cc(NC)[n+](C)c(C)n1
active: [1] 13.2 µM | [5] 0.235 µM
not listed: [9] | [10]
inactive: all other assays above

Cc1ccc(NC(=O)c2cccc(C(C)(C)C#N)c2)cc1Nc1ccc2ncn(C)c(=O)c2c1
active: [1] 0.332 µM | [2] 1.18 µM | [3] 2.35 µM | [5] 0.166 µM | [8] 11.8 µM | [6] 14.8 µM | [10] 18.7 µM

CC(C)(N)C(=O)N[C@H](COCc1ccccc1)C(=O)N1CCC2(CC1)CN(S(C)(=O)=O)c1ccccc12
active: [5] 18.7 µM | [8] 7.43 µM | [6] 10.5 µM
inactive: [1] | [2] | [3] | [4]

NC(=O)c1cnccn1
inactive: [1] | [2] | [3] | [4] | [6]

Cc1csc(NC(=O)c2sc3nc4c(c(C(F)(F)F)c3c2N)CCC4)n1
inactive: [1] | [2] | [3] | [5] | [7]

Nc1nc2ccc(OC(F)(F)F)cc2s1
active: [1] 16.6 µM
not listed: [4] | [9] | [10]
inactive: all other assays above

Cc1oncc1C(=O)Nc1ccc(C(F)(F)F)cc1
active: [7] 14.8 µM
inactive: [1] | [2] | [3] | [4]

O=C(O)COCCN1CCN(C(c2ccccc2)c2ccc(Cl)cc2)CC1 (configuration not stated)
inactive: [1] | [2] | [3] | [10] | [7]
active: [5] 7.43 µM

N#Cc1ccc(C(c2ccc(C#N)cc2)n2cncn2)cc1
active: [1] 6.62 µM | [2] 18.7 µM

O=C1CCC(N2C(=O)c3ccccc3C2=O)C(=O)N1 (configuration not stated)
not listed: [1] | [9] | [10]
inactive: all other assays above

CCCc1nn(C)c2c(=O)[nH]c(-c3cc(S(=O)(=O)N4CCN(C)CC4)ccc3OCC)nc12
inactive: [1] | [3] | [9]

CN(C)c1ccc(Nc2nc(N)n(C(=O)c3c(F)cccc3F)n2)cc1
active: [1] 20.9 µM | [3] 11.8 µM | [5] 20.9 µM | [4] 18.7 µM | [6] 1.87 µM

O=C1[C@H](Cc2ccc(O)cc2)N2C(=O)CCN(C(=O)NCc3ccccc3)[C@H]2CN1Cc1cccc2ccccc12
active: [5] 2.96 µM
inactive: [2] | [3]

c1ccc(-c2nn3c(c2-c2ccnc4cc(OCCN5CCOCC5)ccc24)CCC3)nc1
inactive: [1] | [2] | [3]
active: [7] 4.18 µM

Cc1[nH]c(=O)c(C#N)cc1-c1ccc2nccn2c1
not listed: [2] | [6] | [9]
inactive: all other assays above

COc1cc2c(cc1OC)CN(CCc1ccc(NC(=O)c3cccc4c(=O)c5cccc(OC)c5[nH]c34)cc1)CC2
inactive: [1] | [3] | [4]

NC(=O)c1ccc(-c2nc(-c3ccc4c(c3)OCO4)c(-c3ccccn3)[nH]2)cc1
active: [3] 1.66 µM | [10] 0.0042 µM
inactive: [1] | [2] | [7]

COc1ccccc1[C@H](c1cccc2ccccc12)[C@@](C)(C#N)C(=O)N1CCC(c2cccc(C(F)(F)F)c2)CC1
active: [1] 4.18 µM | [5] 6.62 µM | [8] 9.35 µM | [6] 1.87 µM

OCCn1cc(-c2cnc3nnn(Cc4ccc5ncccc5c4)c3n2)cn1
inactive: [1] | [2] | [4] | [6] | [7]

O=c1n(CCCN2CCN(c3cccc(Cl)c3)CC2)nc2ccccn12
inactive: [2] | [3] | [5] | [8] | [4] | [7]

CCN(CC)CCCC(C)Nc1nc(C)cc(Nc2ccc3nc(C)cc(N)c3c2)n1 (configuration not stated)
inactive: [8] | [7]
active: [1] 14.8 µM | [2] 7.43 µM | [6] 10.5 µM

CCC(C)(C)C(=O)O[C@H]1C[C@@H](C)C=C2C=C[C@H](C)[C@H](CC[C@@H]3C[C@@H](O)CC(=O)O3)[C@H]21
active: [1] 16.6 µM | [3] 26.4 µM | [5] 13.2 µM | [8] 14.8 µM | [4] 7.43 µM | [6] 14.8 µM | [7] 18.7 µM

O=c1[nH]cnc2[nH]ncc12
active: [1] 23.5 µM
inactive: [2] | [8] | [4] | [7]

CCn1c(-c2nonc2N)nc2c(C#CC(C)(C)O)ncc(OC[C@H]3CCCNC3)c21
active: [1] 0.148 µM | [5] 7.43 µM | [8] 9.35 µM | [6] 4.18 µM | [7] 14.8 µM

COc1nc(-c2ccc3c(c2)OCO3)n(-c2ccc(NC(=O)CSc3ccccc3)cc2)n1
not listed: [1] | [9] | [10]
inactive: all other assays above
